Substitutions are numbered along the chain they refer to. Over roughly 24,000 sequences, “enrichment r” has its median near 0.99; the highest 2% begin near 3.7. The list comes from a sample in which the highest values are over-represented; it also holds similar and randomly drawn sequences.

The record followed here is PMC12136788.

The chains are these.
T1: UNK ZnF1-3 (human, UniProt Q9C0B0 31-174)
T1 sequence: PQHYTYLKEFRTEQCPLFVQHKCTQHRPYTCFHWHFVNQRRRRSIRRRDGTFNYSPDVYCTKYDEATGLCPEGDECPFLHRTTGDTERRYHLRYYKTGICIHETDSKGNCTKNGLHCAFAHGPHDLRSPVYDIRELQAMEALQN

B1: chr1:151206805:151206806:+_ENSG00000143398_ENST00000349792|hu_hu|FALSE|FALSE (ssRNA)
RNA: GGGAGUUCUACAGUCCGACGAUCCUUCUCUCGCUCUUUCUGGGAAGCCCGCCGUUUGUAGGUUGAGCCUUUGAGGUCAUAUUUGAUAUGCAUUUUUACCGAUCUUGGUAAAAGAUUGUUCAUCACCACAAUCCGAAUGUUCUUCAACAGAGGAUUGAGCAUCA
B2: chr1:95362928:95362929:-_ENSG00000117519_ENST00000538964|hu_hu|motif|central (ssRNA)
RNA: GGGAGUUCUACAGUCCGACGAUCAGACCACAUUUAGCAAUAAGCAUGAGUUUAGUCUUCCAUGUAGAAACCAGAUACACGGAACUGUAAAAAAAAAAAAAAAAAAAAAAAGUUUCCUAUUGUUUGAAAAUACCAGUUUAAUAUCAACAGAGGAUUGAGCAUCA
B3: chr4:175231952:175231953:+_ENSG00000164118_ENST00000503780|hu_hu|motif|central (ssRNA)
RNA: GGGAGUUCUACAGUCCGACGAUCAUUCAGAAGGUCCAUGUCACUACAAGAAGCGUAGUCUUCACUAACUUCAUUAAACUCGGUAAAUUCAUCAUUCUUUUUAGACAAAAGCAUUUCUGUUUCAAGAAGAGUGACACGACUAAGCAACAGAGGAUUGAGCAUCA
B4: chr17:64801638:64801639:+_ENSG00000154229_ENST00000413366|hu_mus|hu_hu_hu_mus_False|1_98 (ssRNA)
RNA: GGGAGUUCUACAGUCCGACGAUCUAUAUAUAUAUAUAUAUACACACACAUAUAUAGUAAAACCCUAGUUAAACGUGUAAAGUAGCCAUUCAUUUUUAAAAUUACAUCUACAUUAAAAAAUUAAUAUAUCUGAUAGAGUGCCCACAACAGAGGAUUGAGCAUCA
B5: chr1:84720644:84720645:-_ENSMUSG00000026219_ENSMUST00000027421|mus_hu|FALSE|FALSE (ssRNA)
RNA: GGGAGUUCUACAGUCCGACGAUCUGAAUUUUAAAUUAGAUCUUAACUGGAGAGAACAUGGGACAACAGAAGCCCAUGGGUAACGAAAAUUUGAGAACUGUGAGUUGUAUACAAAAAAAAAACUGUGAGCUGCACAGAUAAUAACAACAGAGGAUUGAGCAUCA
B6: chr17:64801638:64801639:+_ENSG00000154229_ENST00000413366|hu_mus|hu_hu_hu_mus_False|28_88 (ssRNA)
RNA: B4 RNA with U38C, C42U, A43G, C44U, A53G, A114U, C142A, A143G
B7: chr3:25639645:25639646:-_ENSG00000077097_ENST00000264331|hu_mus|FALSE|FALSE (ssRNA)
RNA: GGGAGUUCUACAGUCCGACGAUCAUCAGACAACACAUGACAUUUCAAUGAGUAAAAAAGAGCAUAAAACUGUAUGUGUAAGAACAAAAUGUUAAAAGGCCUACCACAAUAAUAAAAAACCAUCAAUUACAUCAUCACAUUAAACAACAGAGGAUUGAGCAUCA
B8: chr5:69964302:69964303:+_ENSMUSG00000029208_ENSMUST00000154728|mus_hu|FALSE|FALSE (ssRNA)
RNA: GGGAGUUCUACAGUCCGACGAUCUGCAGUCUGGUUUGUUCGUUGGCUGAAUAAACAUGGGAGCUGAGAGCUCUGGAGAAAUACAGCCAUUUACUGGCUGUGAAAUCUCAAGUUAACUACUCUAAAAUCGCUUCGAUUAUGAAACAACAGAGGAUUGAGCAUCA
B9: chr7:90019630:90019631:+_ENSMUSG00000057706_ENSMUST00000082237|mus_hu|motif|central (ssRNA)
RNA: GGGAGUUCUACAGUCCGACGAUCUAUAUCACUGAAUAGAAAAUAUGCUGGGUGAAGCAGAUCUAGAAGAUUUGUCUGAACCGGUAAAAUCUCCAUCCCAACAGAAUACUGUUCAAAACAUUACACAUUUUAUGGUUGUAAUUCCAACAGAGGAUUGAGCAUCA
B10: chr17:64801638:64801639:+_ENSG00000154229_ENST00000413366|hu_mus|hu_hu_hu_mus_False|78_98 (ssRNA)
RNA: B4 RNA with A60G, C62G, C142A, A143G
B11: 135118432_135118552_3022_ncRNA_ENSMUSG00000030795_ENSMUST00000128851|mouse|control|control (ssRNA)
RNA: GGGAGUUCUACAGUCCGACGAUCAUGAGCAAUACACUCAAGAUCUUUCUUGUAGUCCACACCUUCCUUCCCAGAUCUAGUUCCUAUAUAUUUGUCUGAGUACAUAUGUAGAAUUGCAUUGACAUCACUAUUUAAUAUAAAUAUCAACAGAGGAUUGAGCAUCA
B12: chr11:9468696:9468697:+_ENSG00000205339_ENST00000379719|hu_hu|FALSE|FALSE (ssRNA)
RNA: GGGAGUUCUACAGUCCGACGAUCCAUUAACAAUAAUGUGAAAAUUAGAAUUAUGAAUUCAAAAAGCAGUGAAGUCUGAAAAUUUAAAAAGUAGACUAGGUAUUAGGGGAUUAAAGGUAAAGGAAGACGAGAAUGUUUCUUUAACAACAGAGGAUUGAGCAUCA
B13: chr1:225611761:225611762:-_ENSG00000143815_ENST00000272163|hu_mus|hu_hu_hu_mus_True|1_18 (ssRNA)
RNA: GGGAGUUCUACAGUCCGACGAUCCCAGGCCAUCGGCCUCUGACCACUUCACCCUCAACAAACUUCCUACUUGGCAUUUUCUAAAAUUAGUCUGGCCGCGCUCCGGCGGGAACUCCAGACGGCUCCCGACAGUCACCCGCACAGCAACAGAGGAUUGAGCAUCA
B14: chr1:247070963:247070964:-_ENSG00000153207_ENST00000391829|hu_mus|motif|central (ssRNA)
RNA: GGGAGUUCUACAGUCCGACGAUCCUGAUUUGUCCUGUUGAUGUAACUCAGAGUAGAAAUGGCUACUCCCAAUGGGCUUACGGACUGGAAGCACAGGUGGCGCCCCUCUCUCAUCACUCUCUCUCUGAUGUGUGGUACUUCAGCCAACAGAGGAUUGAGCAUCA
B15: chr11:97025304:97025305:-_ENSMUSG00000001440_ENSMUST00000001479|mus_hu|FALSE|FALSE (ssRNA)
RNA: GGGAGUUCUACAGUCCGACGAUCAGCUACUACUCCAUCUGUGUGAUCCUCAUCUCCAGCAAUGUGGUCAAUGAAAGACAGAAUAAAUUCUACUCUGGGUUGUACCAGCAUCACAUCCGGGUGUACGUUCUCCUGAUCCCCCUUCAACAGAGGAUUGAGCAUCA
B16: chr2:25965407:25965408:-_ENSG00000143970_ENST00000336112|hu_hu|motif|central (ssRNA)
RNA: GGGAGUUCUACAGUCCGACGAUCCUGUGCUGCCUGAAUUAAAUCUCUGGCUAGGGUCUUUUCAUCAAAUGUUUGGCCUCGGGUGAACAGGUAAUUCUCCUUACUUAAAGUGGUUUGCUCAUUCAAUGGUAUCUCAGCCUUCACCAACAGAGGAUUGAGCAUCA
B17: chr7:140404665:140404666:+_ENSG00000090266_ENST00000247866|hu_hu|hu_hu_hu_mus_False|8_88 (ssRNA)
RNA: GGGAGUUCUACAGUCCGACGAUCUGCUCCUACUCGUCCAGAGAGUUUACACCUUCAGUCCUCGUCAUCAGGAGGGAUUCCCAGUUCUUCAUCUGUCCACUGUGAAGGAUCUGGAUAUGAAAAGUGACCCAGCACCUCAUCCGACAACAGAGGAUUGAGCAUCA
B18: chr18:67804014:67804015:+_ENSMUSG00000024537_ENSMUST00000025418|mus_mus|motif|central (ssRNA)
RNA: GGGAGUUCUACAGUCCGACGAUCGCAAUCAGUAUAGAAAUAACCAAUCUUACACAUGUUCAGUGUAGAAAUAAUCAGAUCGGUUGCAAGCUGGCCAACAUUUCCAACGGAUACUGCUGGCAUCAGGAGUGUAAAGUUCGUUAGCAACAGAGGAUUGAGCAUCA
B19: chr4:140556289:140556290:+_ENSMUSG00000036622_ENSMUST00000037055|mus_mus|mus_mus_mus_hu_False|48_48 (ssRNA)
RNA: GGGAGUUCUACAGUCCGACGAUCGAUGGAGCUCACCAGGCCCCCUUUUGCCGUGCAGAACCCUGUGCGGGUCACCACUGCCAGGACACGGGGUCCCACAUAGGCCCGGGCCUGCAAGAUGAGGGUCCCGCAGAAGAGUGUGUGCAACAGAGGAUUGAGCAUCA
B20: 134094901_134095021_423_5pUTR_ENSG00000151502_ENST00000281187|human|control|control (ssRNA)
RNA: GGGAGUUCUACAGUCCGACGAUCCUCAUCGCACCGCCGGGCCGGGCGGGUCUCGGUAAGGACCGCUCCCUCGCACCGGGGCGCGGGCUGCCCUAGGUAAAGAAGGCCAGAGGGCCCGAUGCGCGAGCGCGCUCGGCCGCCGCGCAACAGAGGAUUGAGCAUCA
B21: chr14:63765801:63765802:-_ENSMUSG00000021273_ENSMUST00000054963|mus_mus|motif|central (ssRNA)
RNA: GGGAGUUCUACAGUCCGACGAUCCUGCUUGGUUUUGCUUGAUGAUGGGUCUGAGUUGGGGAUCCGGUGAUAAAUCUCUUCGGUGUACUGGUAUAUGAUAGCUUUGACGGCAGGCAUGUUGGUGGCAUCCAUCAUGAGGGUGACCAACAGAGGAUUGAGCAUCA
B22: 46153067_46153187_242_5pUTR_ENSG00000159596_ENST00000372025|human|control|control (ssRNA)
RNA: GGGAGUUCUACAGUCCGACGAUCGAUAAAACUGAAGACAUGUAGUAGGAGAUCUCAGGGGCCCACGCCGGCCAGUCCCUCCAAUCCUCCGGAUUCUAGGUAGUCUAGCUUCCUGGUUGCCAGCCAUUACACGGUUUAGCUUUCCAACAGAGGAUUGAGCAUCA

This test deals with T1, UNK ZnF1-3. The test is described as follows: nsRBNS (natural sequence RNA bind-n-seq); RBNS binding buffer (assumed for nsRBNS): 25 mM Tris pH 7.5, 150 mM KCl, 3 mM MgCl2, 0.01% Triton X-100, 500 ug/ml BSA, 20 U/ml SUPERase-In, 4 C; UNK is unkempt and MSI1 is Musashi-1; names of the RNAs are library labels; protein concentration not given here; high values mean tight binding.
On to B1, for which the binding signal is 0.464 enrichment R.
B2 gave a binding signal of 5.33 enrichment R.
As for B3, the figure is 0.772 enrichment R.
As for B4, the figure is 4.56 enrichment R; as for B5, 5.25 enrichment R.
The same measure for B6: 3.46 enrichment R; for B7: 1.63 enrichment R.
Molecule B8 registered a binding signal of 0.663 enrichment R.
Take B9: the binding signal came to 0.76 enrichment R.
As for B10, the figure is 3.51 enrichment R; as for B11, 1.78 enrichment R; as for B12, 5.89 enrichment R.
With B13, the binding signal came out at 1.37 enrichment R.
As for B14, the figure is 1.02 enrichment R.
As for B15, the figure is 1.13 enrichment R.
Regarding B16, the binding signal was determined as 0.753 enrichment R.
As for B17, the figure is 1.36 enrichment R; as for B18, 0.794 enrichment R; as for B19, 0.98 enrichment R.
In turn, B20 had a binding signal of 0.289 enrichment R.
The molecule B21 had a binding signal of 1.69 enrichment R.
As for B22, the binding signal worked out at 0.934 enrichment R.
